Most compounds without a hit are left out; they make up all but 1.6% or so of the library.
KCNQ2 inh: KCNQ2 (rat) channel inhibition; CHO-K1 KCNQ2, FluxOR thallium flux, 20 min; hits give low values; B-score at 10 µM; 1.1% of 310,000 active; AID 2156;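 active = fluorescence ratio B-score at most minus 3 library SDs, with starting brightness B-score within 2 library SDs, cut at about -5.5 in these data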
KCNQ2 enhance: enhances the rat KCNQ2 potassium channel; O88943; CHO-K1 KCNQ2, FluxOR thallium flux fluorescence; hits give high values; B-score at 10 µM; 0.54% of 310,000 active; AID 2239;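 active = fluorescence ratio B-score at least 3 SD of library B-scores, with initial fluorescence B-score within 3 of them, cut at about 5.3 in these data; same plate scores as AID 2156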;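 note: B-score of peak minus minimum over baseline fluorescence ratio after K+ and Tl+ stimulus; positive B-score means potentiation of KCNQ2 with more thallium influx and brighter signal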
KCNQ2 block conf: rat KCNQ2 channel inhibition, confirmatory screen; shares compounds with KCNQ2 inh; KCNQ2-expressing cells, thallium flux; hits give low values; activity change, negative = inhibition, % at 10 µM; 57% of 1,000 active; AID 493025
KCNQ1 spec: KCNQ2 inhibitor that also affects human KCNQ1 channel; shares compounds with KCNQ2 inh; KCNQ1-expressing cells, FluxOR thallium flux fluorescence; hits give low values; activity change, negative = inhibition, % at 10 µM; 15% of 1,000 active; AID 493026;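 active = activity change at least 3 SD of negative controls below their mean in both duplicate wells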;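 note: CHO cells stably transfected with KCNQ1 and depolarized by potassium stimulus; peak minus minimum fluorescence over baseline after thallium addition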
CHO Tl ctr: KCNQ2 inhibitor counter-screen hit in parental CHO cells | shares compounds with KCNQ2 inh | thallium flux counter-screen; hits give low values | activity change, % at 10 µM | 14% of 1,000 active | AID 493029
KCNQ2 inh confirm: blocks rat KCNQ2 current in automated patch clamp; shares compounds with KCNQ2 inh; KCNQ2-expressing cells; calls only at 10 µM; AID 588531; 49% of 550 active
Kir21 conf inh: confirmation of mouse Kir2.1 potassium channel inhibitors. shares compounds with KCNQ2 enhance. Kir2.1-expressing cells, FluxOR thallium flux fluorescence; hits give low values. Tl flux remaining, % of negative control (hits give low values), % at 10 µM. 41% of 2,300 active;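 active = Primary-screen hit whose thallium flux fell at least 3 control SD below untreated wells in both duplicates, with normal baseline fluorescence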
HEK293 ctr: alters thallium flux in parental HEK293 cells, Kir2.1 counter-screen | shares compounds with KCNQ2 enhance | FluxOR thallium flux fluorescence; 0% = unstimulated blank wells | FluxOR signal as % of negative control (100 = no effect), % at 10 µM | 19% of 2,300 active | AID 2105;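 active = dye signal at least 3 control SD above or below untreated wells in both duplicates, raw fluorescence within 3, either direction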;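 note: percent is based on the flux ratio of peak minus minimum fluorescence over baseline F0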
Numbers stand for hits. Unless noted, the rule behind the calls is not given here.

What do the screens show for `O=C(Nc1sc2c(c1C(=O)O)CCC2)c1ccccc1`?
KCNQ2 inh: inactive; KCNQ2 enhance: inactive

What do the screens show for `CCOc1ccccc1NC(=O)CSc1nc(=O)n(CCCN2CCOCC2)c2c1CCCC2`?
KCNQ2 inh: inactive

How did CCCCN(C)c1nc(-c2ccco2)c2c(c1C#N)CC(C)(C)OC2 do in these assays?
KCNQ2 inh: -8.2; KCNQ2 enhance: inactive; KCNQ2 block conf: inactive; KCNQ1 spec: inactive; CHO Tl ctr: inactive

What do the screens show for `CCOC(=O)c1c(NC(=O)CS(=O)(=O)c2cn(CC)c3ccccc23)sc2c1CCCCC2`?
KCNQ2 inh: -7; KCNQ2 enhance: inactive; KCNQ2 block conf: -25%; KCNQ1 spec: inactive; CHO Tl ctr: inactive; KCNQ2 inh confirm: active

How did CCOC(=O)c1c(NC(=O)OC)sc2c1CCC2 do in these assays?
KCNQ2 inh: inactive; KCNQ2 enhance: inactive

Results for COc1cc(CNC(=O)c2nc(Cn3nc(C)c(Br)c3C)no2)cc(OC)c1 ?
KCNQ2 inh: inactive; KCNQ2 enhance: inactive

Results for CCOC(=O)c1c(C)n(CCNC(C)=O)c2ccc(OC)cc12 ?
KCNQ2 inh: inactive

How did COc1ccc(OCc2n(CC(=O)OC3CC(C)CCC3C(C)C)c3ccccc3[n+]2C)cc1 (stereo not given) do in these assays?
KCNQ2 inh: -7.4; KCNQ2 enhance: inactive; KCNQ2 block conf: -21%; KCNQ1 spec: inactive; CHO Tl ctr: inactive; KCNQ2 inh confirm: active; Kir21 conf inh: 16%; HEK293 ctr: inactive

What do the screens show for `O=S(=O)(Cc1ccc(Cl)cc1)NCc1cccnc1`?
KCNQ2 inh: inactive; KCNQ2 enhance: inactive

How did Oc1ccccc1-c1n[nH]c(=S)n1Cc1ccccc1 do in these assays?
KCNQ2 inh: inactive; KCNQ2 enhance: inactive

Results for O=C(O)C1=C[C@@H](C2CCCCC2)C[C@@H](OCc2ccc(CO)cc2)O1 ?
KCNQ2 inh: inactive; KCNQ2 enhance: inactive

What do the screens show for `COc1cccc(C2C(C(=O)Nc3ccc(C)cc3C)=C(C)Nc3ncnn32)c1OC` (stereo not given)?
KCNQ2 inh: -12; KCNQ2 enhance: inactive; KCNQ2 block conf: inactive; KCNQ1 spec: inactive; CHO Tl ctr: inactive

How did COc1ccc(CNc2ccccc2)cc1Br do in these assays?
KCNQ2 inh: inactive

Results for CC(C)Cn1cnc2c(c(-c3ccccc3)c(-c3ccccc3)n2Cc2ccco2)c1=N ?
KCNQ2 inh: -10; KCNQ2 enhance: inactive; KCNQ2 block conf: inactive; KCNQ1 spec: inactive; CHO Tl ctr: inactive; Kir21 conf inh: inactive; HEK293 ctr: 134%

Results for CCn1c(SCC(=O)N2CCCCCC2)nc2c(c1=O)SCC2 ?
KCNQ2 inh: inactive

What do the screens show for `O=C(NCC(c1ccco1)N1CCc2ccccc21)c1ccccc1F` (stereo not given)?
KCNQ2 inh: inactive

Results for Cc1ccc(OCC(O)CNCc2ccccc2)cc1C (stereo not given) ?
KCNQ2 inh: inactive

What do the screens show for `c1cc2c3c(cccc3c1)C(N1CCOCC1)=N2`?
KCNQ2 inh: inactive

Results for O=C(/C=C/c1ccc(Cl)cc1)N(c1ccccn1)C1CCCCC1 ?
KCNQ2 inh: -8.14; KCNQ2 enhance: inactive; KCNQ2 block conf: -44.0%; KCNQ1 spec: -35.0%; CHO Tl ctr: -34.0%; KCNQ2 inh confirm: active

What do the screens show for `CCOC(=O)N1CCC(n2c(SCC(=O)NCc3ccccc3)nc3ccccc3c2=O)CC1`?
KCNQ2 inh: inactive

How did N=C(N)SCc1cn(-c2ccccc2)nc1-c1ccc(Br)cc1 do in these assays?
KCNQ2 inh: -12; KCNQ2 enhance: inactive; KCNQ2 block conf: inactive; KCNQ1 spec: inactive; CHO Tl ctr: inactive; Kir21 conf inh: 13%; HEK293 ctr: 56%

Results for COc1ccc(-c2nnc(SCC(=O)O)n2Cc2ccccc2)cc1 ?
KCNQ2 inh: inactive; KCNQ2 enhance: inactive

How did COc1ccccc1C(=O)Nc1nnc(-c2ccc(F)cc2)s1 do in these assays?
KCNQ2 inh: inactive

Results for c1ccc(CCCNc2ncnc3nc[nH]c23)cc1 ?
KCNQ2 inh: inactive; KCNQ2 enhance: inactive; Kir21 conf inh: inactive; HEK293 ctr: inactive

Results for CN(Cc1ccccc1O)CC1CCCN(CCc2ccc(Cl)cc2)C1 (stereo not given) ?
KCNQ2 inh: -9; KCNQ2 enhance: inactive; KCNQ2 block conf: inactive; KCNQ1 spec: inactive; CHO Tl ctr: inactive; Kir21 conf inh: 23%; HEK293 ctr: inactive

How did Cn1nnnc1SCC(=O)N1CCCc2ccccc21 do in these assays?
KCNQ2 inh: inactive; KCNQ2 enhance: inactive

How did COc1cc(C(=O)NCc2ccc(S(N)(=O)=O)cc2)ccc1OCC(=O)Nc1cccc(C(F)(F)F)c1 do in these assays?
KCNQ2 inh: inactive; KCNQ2 enhance: inactive

Results for Cc1ccc(C(O)(c2ccccc2)c2ccccc2C(C)N(C)C)c(C)c1 (stereo not given) ?
KCNQ2 inh: -8.95; KCNQ2 enhance: inactive; KCNQ2 block conf: -31.0%; KCNQ1 spec: inactive; CHO Tl ctr: inactive; KCNQ2 inh confirm: active

What do the screens show for `CCCN(CCC)S(=O)(=O)c1cc2c3c(c1)CCN3C(=O)CC2`?
KCNQ2 inh: inactive

What do the screens show for `CCOc1cccc(N(C(=O)CCC(=O)Nc2cc(C)on2)C(C(=O)NC(C)(C)C)c2ccc(OC)cc2)c1` (stereo not given)?
KCNQ2 inh: inactive

What do the screens show for `COc1ccc(-c2n(CC(=O)OC3CC(C)CCC3C(C)C)c3ccccc3[n+]2C)cc1` (stereo not given)?
KCNQ2 inh: -11; KCNQ2 enhance: inactive; KCNQ2 block conf: -34%; KCNQ1 spec: inactive; CHO Tl ctr: inactive; KCNQ2 inh confirm: active; Kir21 conf inh: inactive; HEK293 ctr: inactive

How did CCCn1c(NCc2ccc3c(c2)OCO3)nc2ccccc21 do in these assays?
KCNQ2 inh: inactive

How did c1ccc(CCNCCCOc2cccc3ccccc23)cc1 do in these assays?
KCNQ2 inh: inactive; Kir21 conf inh: 14%; HEK293 ctr: inactive

Results for CCN(Cc1ccccc1)C(c1ccccn1)c1nnnn1C1CCCCC1 (stereo not given) ?
KCNQ2 inh: inactive

Results for COc1ccc(CNCCc2ccc(Cl)cc2)cc1OCc1ccccc1 ?
KCNQ2 inh: -13; KCNQ2 enhance: inactive; KCNQ2 block conf: inactive; KCNQ1 spec: inactive; CHO Tl ctr: inactive; Kir21 conf inh: 14%; HEK293 ctr: inactive

How did O=C(NCC(c1ccco1)N1CCc2ccccc2C1)c1ccccc1Br (stereo not given) do in these assays?
KCNQ2 inh: inactive

Assay outcomes from PubChem BioAssay.
